Among the data in PubChem BioAssay (NCATS) are Potency values, retold here.

Results filed as inconclusive are left out. Where a call stands in place of a potency, no number is given. Active and inactive are the calls of the source. The call rests on the fitted dose curve; in most records, active means well fitted inhibition curve with a large enough effect; inconclusive means small, poorly fitted or top-dose-only effect; inactive means no such curve, though single readings can be large or run the other way.
Potency means the concentration at half of the fitted maximal effect.

Chain of Muscarinic acetylcholine receptor M1 (Rattus norvegicus) (P08482 whole entry, looked up): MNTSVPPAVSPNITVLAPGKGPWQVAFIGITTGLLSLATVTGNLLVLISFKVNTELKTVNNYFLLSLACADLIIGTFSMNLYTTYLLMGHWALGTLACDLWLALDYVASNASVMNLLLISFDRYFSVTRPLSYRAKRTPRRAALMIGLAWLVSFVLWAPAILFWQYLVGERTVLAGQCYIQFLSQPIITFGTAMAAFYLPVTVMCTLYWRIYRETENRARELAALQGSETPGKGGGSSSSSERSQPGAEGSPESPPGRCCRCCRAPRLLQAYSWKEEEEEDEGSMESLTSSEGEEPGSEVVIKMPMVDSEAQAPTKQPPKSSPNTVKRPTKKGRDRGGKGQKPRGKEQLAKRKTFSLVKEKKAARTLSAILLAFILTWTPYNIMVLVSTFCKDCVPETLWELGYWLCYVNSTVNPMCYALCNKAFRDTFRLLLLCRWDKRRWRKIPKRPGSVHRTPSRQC

For this assay, the target named is Muscarinic acetylcholine receptor M1 (Rattus norvegicus) (UniProt P08482). Description: qHTS Assay for Antagonists of Acetylcholine Muscarinic M1 Receptor: Measurement of IP-One Response (AID 944). Further: nearly all actives have a fitted effect of over 75% in size. The following applies: CHO-M1 cells, IP-One HTRF, antagonist mode; series mostly up to 46.1 µM. The text has this:
NIH Molecular Libraries Screening Centers Network [MLSCN]
NIH Chemical Genomics Center [NCGC]
Acetylcholine muscarinic M1 receptor is a G-protein coupled receptor (GPCR) coupling to the Gq G protein. It is mainly expressed in brain and functionally related to the learning and memory processes. The agonists of this receptor have the potential for the treatment of Alzheimer's disease and cognitive impairments associated with Schizophrenia.
Upon an activation of the M1 receptor, phosholipase C (PLC) is activated to produce inositol 1,4,5-trisphosphate (IP3) and diacyl glycerol (DAG). The IP3 is very rapidly hydrolyzed to IP2, IP1 and then inositol by a series of enzymes and Ca2+ is quickly pumped back into ER by the calcium pump on the ER membrane, which effectively switches off the IP3 and Ca2+ signaling. For compound screen, the changes in intracellular free Ca2+ concentration can be measured by the fluorescence calcium dye such as Fura-2, Fluo-3 and Fluo-4 with a fluorescence kinetic plate reader. IP1 or total IPs including IP1, IP2 and IP3 are usually measured as an alternative method for assessing the function of Gq-coupled GPCRs. We have applied a time-resolved fluorescence based (TR-FRET) IP1 assay in which an IP1 specific antibody is used to detect the labeled IP1 tracer. When the cell lysate contains the elevated IP1, the TR-FRET between the labeled antibody and IP1 tracer is disrupted resulting in a reduction in the total signal. Since the TR-FRET is used, a homogenous assay with out cell wash and medium change is possible which also can be miniaturized into the high density format for HTS.
We have obtained a M1-CHO cell line transfected with rat acetylcholine M1 receptor and optimized this IP-One assay with this cell line for compound screening as a counter-screen assay for other Gq-coupled GPCRs.
NCGC Assay Protocol Summary:
The CHO-M1 (CHO-M1) cell line transfected with the rat acetylcholine muscarinic M1 receptor was obtained from American Type Culture Collection (ATCC). The cells were maintained in call culture flasks with F12 Kaighn's media (Invitrogen) supplemented with 10 % FBS, 100 units/ml penicillin, 100 ug/ml streptomycin and 250 ug/ml geneticin (Invitrogen) at 37C, 5 % CO2 in a humidified atmosphere. At 90-95 % confluence, the cells were then detached in 15 ml 0.25 % trypsin by 3 minutes incubation at 37C and centrifuged at 1000 RPM to remove the trypsin solution. The resulting cell pellet was resuspended in the cell freezing media containing 10 % DMSO (Invitrogen) at a density of 4 x 10^7 cells/ml. The aliquots of cells at 0.5 - 1 ml per vial were frozen down slowly at 1 degree C/min using a Cryo 1 degree C freezing container in the presence of isopropanol (Nalgene Nunc, Rochster, NY) overnight in a -80C freezer. The frozen cells were then transferred to liquid nitrogen for the storage up to one year.
The resuspended frozen cells were plated at 3 ul/well with 2000 cells in the black, tissue culture treated, clear bottom 1536-well plates. The cells were cultured at 37C, 5 % CO2 for overnight to allow the cells recovering from the frozen state. 20 nl/well of compound in DMSO solution was added to the assay plate and incubated for 10 min. Carbachol was prepared in stimulation buffer (10mM Hepes, 1mM CaCl2, 0.5 mM MgCl2, 4.2 mM KCl, 146 mM NaCl, 5.5 mM glucose 50mM LiCl 50mM pH7.4) which was added to the assay plate at 1 ul/well. After an incubation with carbachol at 37C, 5 % CO2 for 30 min, all the wells in the assay plate were added with 1 ul/well of d2 conjugated IP1 (d2-IP1) and 1 ul/well of Eu+ cryptate conjugated anti-IP1 antibody (Eu+-Ab), both from the IP-One kit (Cisbio USA., Inc.). After 10 min incubation at the room temperature, the assay plates were measured in the HTRF detection mode in ViewLux plate reader (Ex=337 nm. Em(1)=620 and Em(2)=665 nm)
1536-well assay protocol:
(1) 4 ul/well containing 2000 M1-CHO cells in 1536 tissue culture treated white plate
(3) Add 23 nl compound diluted in DMSO
[…]
Background: In qHTS, concentration-response curves come from the screen itself.
As to `C[C@]12CCC(=O)C=C1CC[C@@H]1[C@@H]2[C@@H](O)C[C@@]2(C)[C@H]1CC[C@]2(O)C(=O)CO`, the Potency entry was “inactive”.

For `Nc1ccc(S(=O)(=O)Nc2ccnn2-c2ccccc2)cc1`, the Potency entry is “inactive”.

Regarding `C1COC(NC(C2CC2)C2CC2)=N1`, the Potency entry was “inactive”.

Take `N=c1nc(N2CCCCC2)cc(N)n1O`: the Potency entry is “inactive”.

Take `O=c1n(CCCN2CCN(c3cccc(Cl)c3)CC2)nc2ccccn12`: the Potency result is “inactive”.

For `CCOC(=O)C1=C[C@@]2(CC)CCCN3CCc4c(n1c1ccccc41)[C@H]32`, the Potency entry was “inactive”.

As for `CCCCNc1cc(C(=O)O)cc(S(N)(=O)=O)c1Oc1ccccc1`, the Potency entry was “inactive”.

On to `Cc1[nH]c(=O)c(C#N)cc1-c1ccc2nccn2c1`, for which the Potency entry is “inactive”.

Consider `OC(CN1CCC(Cc2ccc(F)cc2)CC1)c1ccc(Cl)cc1` (centres undefined), for which the Potency is 7.94 µM (active).

As for `CC(C)NCC(O)COc1ccc(COCCOC(C)C)cc1` (centres undefined), the Potency entry is “inactive”.

In the case of `CC(C)(Sc1ccc(CCN(CCCCC2CCCCC2)C(=O)NC2CCCCC2)cc1)C(=O)O`, the Potency result is “inactive”.

On to `Cc1ccc(N(CC2=NCCN2)c2cccc(O)c2)cc1`, for which the Potency result is “inactive”.

For the molecule `CNC[C@H](O)c1cccc(O)c1`, the Potency entry is “inactive”.

For `NCCc1ccc(O)c(O)c1`, the Potency entry was “inactive”.
